Screening results from PubChem.
TbPYK inhibitor – T. brucei pyruvate kinase inhibition. Q57TT1. TbPYK enzyme, Kinase-Glo Plus ATP luminescence, 45 min. Potency, µM (doses to about 76.8 µM), hits mostly inhibitors. 410,000 tested, 0.12% active; note: nearly all actives have a fitted effect of over 50% in size
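T. brucei PYK with substrate was exposed to pin-transferred compounds across a concentration series, then started with 130 uM ADP (final). After 45 min at room temperature, Kinase-Glo Plus luminescence was read, normalized and curve-fitted.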
RE007 growth inh – less growth of the S. pombe RE007 Vpr strain. S. pombe RE007 Vpr strain, BacTiter-Glo ATP luminescence, 24 h. 360,000 tested, 0.21% active. Potency, µM (highest dose often 92.2 µM), usual class: inhibitors; active = well fitted falling curve with a large enough effect; inconclusive = small, poorly fitted or top-dose-only effect; inactive = no such curve, though single readings can be large or run the other way; note: nearly all actives have a fitted effect of over 50% in size
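Fission yeast strain RE007, carrying one chromosomally integrated HIV-1 vpr copy, was seeded at OD 0.01 in PMG+AL medium with 23 nL pinned compound. After 24 h at 30 °C and 99% humidity, viability was read by BacTiter-Glo luminescence.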
LmPK inhibitor – inhibitors of Leishmania mexicana pyruvate kinase. Q27686. purified LmPK, Kinase-Glo ATP luminescence, 1 h. Potency, µM (highest dose often 57.5 µM), usual class: inhibitors. 290,000 tested, 0.37% active. AID 1721
Target sequence (Q27686 whole entry, looked up): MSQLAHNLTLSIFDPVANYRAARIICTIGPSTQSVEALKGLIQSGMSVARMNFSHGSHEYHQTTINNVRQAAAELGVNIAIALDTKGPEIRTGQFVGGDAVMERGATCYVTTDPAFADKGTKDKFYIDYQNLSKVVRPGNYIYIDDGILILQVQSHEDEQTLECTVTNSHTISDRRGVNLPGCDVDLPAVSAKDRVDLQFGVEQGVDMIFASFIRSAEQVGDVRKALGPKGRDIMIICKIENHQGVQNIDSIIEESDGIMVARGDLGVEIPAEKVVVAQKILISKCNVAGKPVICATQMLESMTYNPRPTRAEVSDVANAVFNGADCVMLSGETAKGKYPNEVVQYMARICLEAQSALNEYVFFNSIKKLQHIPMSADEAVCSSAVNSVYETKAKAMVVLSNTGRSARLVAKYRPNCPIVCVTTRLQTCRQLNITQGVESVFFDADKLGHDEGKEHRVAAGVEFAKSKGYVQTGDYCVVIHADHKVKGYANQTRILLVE
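ATP generated from ADP (0.1 mM) and PEP (0.5 mM) by 0.1 nM LmPK over 1 h at room temperature (pH 7.2 imidazole buffer) was detected by coupled luciferase luminescence. Values were normalized to uninhibited and no-enzyme wells.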
Shiga inhibitor – Shiga toxin inhibition; AID 2315; Vero cells, Shiga toxin protein synthesis inhibition reporter; 290,000 tested, 9.2% active; inhibition, % at 38.7 µM; in the data active = inhibition mostly above about 28%, no sharp cut-off; inactive = mostly below about 43%
CHX counter – affects cycloheximide protein synthesis inhibition readout, counter-screen; AID 2314; 300,000 tested, 12% active; max response, %; cell reporter, cycloheximide protein synthesis inhibition counterscreen; in the data active = max response mostly above about 13%, no sharp cut-off; inactive = mostly below about 14%; note: read at 38.3 µM for the half of the compounds with a filed dose
Giardia FBPA inh – blocks Giardia fructose-bisphosphate aldolase activity. A8B2U2. purified Giardia FBPA. Potency, µM (series often up to 59.6 µM), usual class: inhibitors. 290,000 tested, 0.71% active; note: nearly all actives have a fitted effect of over 55% in size
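40 nM FBPA preincubated 10 min at RT with compound (up to 57.5 uM final), then substrate plus GAPDH/TPI/NAD/arsenate coupling and diaphorase/resazurin added. Fluorescence read after 20 min at RT, 525/598 nm.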
Large screens that a line does not name were inactive. The entries come from a sample that favours hits as a whole. Unless noted, calls come from the whole dose curve; as a rule, active = well fitted curve in the direction sought with a large enough effect; inconclusive = small, poorly fitted or top-dose-only effect, or another doubt; inactive = no such curve, though single readings can be large; an effect the other way counts as inactive or inconclusive.

CN(C)S(=O)(=O)c1cccc(C(=O)Nc2ccc3c(c2)CCC3)c1	Shiga inhibitor 106, CHX counter 43
COc1ccc(NC(=O)NCCN2CCCCC2)cc1	none
Cc1cccc(-c2noc(-c3ccccc3C(=O)NCC3CCCO3)n2)c1 (configuration not stated)	Shiga inhibitor 143, CHX counter 63
COc1ccccc1NC(=O)c1ccc(-c2ccc(Br)cc2)o1	RE007 growth inh inconclusive
COc1cccc(C(=O)Nc2cccc(NC(C)=O)c2)c1	Giardia FBPA inh inconclusive
O=C(NCCc1cnc[nH]1)c1ccc(-c2ccccc2)cc1	Shiga inhibitor 55, CHX counter 30
COc1cc(-c2nc3ncccn3c2Nc2ccc(C)cc2C)ccc1O	none (no result: RE007 growth inh, LmPK inhibitor, Shiga inhibitor, CHX counter, Giardia FBPA inh)
COC(=O)c1ccc2c(c1)N(CC(=O)Nc1ccc(C)cc1Cl)C(=O)c1ccccc1S2	none (no result: RE007 growth inh, LmPK inhibitor, Shiga inhibitor, CHX counter, Giardia FBPA inh)
Cc1cccc2c(=O)cc(CSc3ccccc3NC(=O)C(C)(C)C)[nH]c12	none (no result: RE007 growth inh, LmPK inhibitor, Shiga inhibitor, CHX counter, Giardia FBPA inh)
Cc1noc(C)c1COc1cccc(C(=O)Nc2ccc(OCc3ccccc3)cc2)c1	CHX counter 12
O=C(CN1CCCCC1)Nc1ccc(N2CCCCCC2)cc1	CHX counter 17, Giardia FBPA inh inconclusive
CCC(C)n1c(=N)c(S(=O)(=O)c2ccc(C)cc2)cc2c(=O)n3cc(C)ccc3nc21 (configuration not stated)	none (no result: RE007 growth inh, LmPK inhibitor, Shiga inhibitor, CHX counter, Giardia FBPA inh)
CCCCNC(=O)COc1ccccc1[N+](=O)[O-]	Shiga inhibitor 77, CHX counter 25
COc1ccc(-c2nn3c(=O)c(C)nnc3s2)cc1	Shiga inhibitor 54
COc1cc(/C=C/c2nc3ccccc3c(=O)n2-c2cccc(O)c2)ccc1O	Shiga inhibitor 59
O=C(Nc1ccc(F)cc1)c1ccc(-n2cnc3cccnc32)cc1	none (no result: RE007 growth inh, LmPK inhibitor, Shiga inhibitor, CHX counter, Giardia FBPA inh)
O=C(/C=C/Nc1ccc([N+](=O)[O-])cc1Br)c1cccc2ccccc12	CHX counter 20
CCc1cc2c(SCC(=O)c3ccccc3)ncnc2s1	Shiga inhibitor 73, CHX counter 45
Cc1cccc(NCc2ccc(N(C)C)cc2)n1	Shiga inhibitor 91, CHX counter 45
Cc1sc(N/N=C/c2cccs2)nc1-c1ccccc1	Shiga inhibitor 84.0, CHX counter 43.5
CCc1ccc2nc(N3CCN(C(=O)c4ccccc4)CC3)sc2c1	none (no result: RE007 growth inh, LmPK inhibitor, Shiga inhibitor, CHX counter, Giardia FBPA inh)
C/C(Cn1cnc([N+](=O)[O-])n1)=N\NC(=O)c1cccnc1	CHX counter 14
CSc1ccc(CNc2ncc(-c3ccccc3)n2C)cc1	none (no result: RE007 growth inh, LmPK inhibitor, Shiga inhibitor, CHX counter, Giardia FBPA inh)
O=c1[nH]c2ccccc2nc1Cc1ccc(Cl)cc1	none
O=C(Nc1ccc(Br)cc1)c1ccc2ncsc2c1	Shiga inhibitor 88.6, CHX counter 49.6
C/C(=N\NC(=O)C(N)=O)c1ccc(O)cc1O	CHX counter 16
CCN(CC)S(=O)(=O)c1cccc2cccnc12	none (no result: TbPYK inhibitor)
CC(=O)c1ccc(S(=O)(=O)N2CCCc3ccccc32)cc1	CHX counter 11
COC(c1ccccc1)c1nnc(CCC(=O)N(C)Cc2cccc(-n3cccn3)c2)o1 (configuration not stated)	Shiga inhibitor 107, CHX counter 33
COc1ccc2c(c1)C(=O)[C@H](OC(=O)N[C@H](C)C1CCCCC1)[C@@H](c1ccc(OC)c(Br)c1)O2	none (no result: TbPYK inhibitor, RE007 growth inh, LmPK inhibitor, Shiga inhibitor, CHX counter)
Cc1ccccc1Nc1nnc(SCC(=O)NCc2ccco2)s1	none
COc1ccc(N=Cc2c(OC)ccc3ccccc23)cc1	none (no result: LmPK inhibitor, Shiga inhibitor, CHX counter, Giardia FBPA inh)
COc1cc2c(cc1OC)[C@@H](Cc1cc(OC)c(OC)c(OC)c1)[N@+](C)(CCCOC(=O)CC/C=C/CCC(=O)OCCC[N@+]1(C)CCc3cc(OC)c(OC)cc3[C@H]1Cc1cc(OC)c(OC)c(OC)c1)CC2	none (no result: RE007 growth inh, LmPK inhibitor, Shiga inhibitor, CHX counter, Giardia FBPA inh)
O=C(Nc1c(-c2ccccc2)nc2ccccn12)c1ccco1	CHX counter 11.5
COc1ccc(NC(=S)N(Cc2ccc(N(C)C)cc2)Cc2ccco2)cc1	CHX counter 14
O=C(COc1cccc2c1CCN(Cc1ccccc1)C2=O)NCc1ccco1	none
COc1ccc(OCCNC(=O)/C=C/c2ccccc2)cc1	none
O=C(/C=C\c1ccco1)c1ccc(NC(=O)c2ccco2)cc1	CHX counter 25.6
Cc1cccc(C(=O)Nc2nc3nc(-c4ccccc4)cc(=O)n3[nH]2)c1	none (no result: RE007 growth inh, LmPK inhibitor, Shiga inhibitor, CHX counter, Giardia FBPA inh)
COc1ccc(CN(C(=O)c2cc3ccccc3oc2=O)C2CCS(=O)(=O)C2)cc1 (configuration not stated)	Shiga inhibitor 62, CHX counter 32
COc1ccccc1N1CCN(Cc2ccc(F)cc2)CC1	none
Cc1cccc(Nc2nc(-c3ccc(F)c(C)c3)cs2)n1	Shiga inhibitor 113, CHX counter 49
Cc1[nH]c2ccccc2c1/C=C/c1nc2ccccc2c(=O)[nH]1	Shiga inhibitor 84, CHX counter 53
Cc1cc(/C=N/NC(N)=S)c(C)n1-c1cccc(Cl)c1	none
N/C(=N\OC(=O)Cc1ccccc1)c1cccnc1	CHX counter 21
Cn1ccnc1SCC(=O)Nc1ccc(Oc2ccccc2)cc1	CHX counter 24.4
COc1ccc(CCN(C)C2CCCN(C(=O)Cn3cnnn3)C2)cc1OC (configuration not stated)	CHX counter 12.1
COc1ccc(C(NC(=O)/C=C/c2ccco2)c2ccc(OC)c(OC)c2)cc1 (configuration not stated)	Shiga inhibitor 84.7, CHX counter 42.2
COc1ccc(NC(=O)c2c(N)cnn2C)cc1	CHX counter 18
O=C(CCN1CCC(c2ccccc2)C1)c1ccccc1 (configuration not stated)	none
CCOc1cc(C(=O)N2CCc3c([nH]c4ccccc34)C2c2ccccc2)cc(OCC)c1OCC (configuration not stated)	none (no result: RE007 growth inh, LmPK inhibitor, Shiga inhibitor, CHX counter, Giardia FBPA inh)
Cc1cccc(-n2c(C)cc(C)c(C#N)c2=O)c1	Shiga inhibitor 88, CHX counter 17
COc1ccc(NC(=O)NC2(C(=O)N3CCN4CCCC4C3)CCCCC2)cc1 (configuration not stated)	none
